Compound activity deposited in PubChem by National Center for Advancing Translational Sciences (NCATS).
TDP1 cell CPT = growth inhibition of DT40 Tdp1-/-;hTDP1 cells with camptothecin (screen for TDP1 inhibitors) | 420,000 tested, 12% active | Potency, µM (doses to about 46.2 µM), for the others: at the top dose activity change, negative = growth inhibition, usual class: inhibitors | chicken DT40 Tdp1-/-;hTDP1 cells + 20 nM CPT, ATP luminescence, 48 h | AID 686979; also: potency is read from the fitted curve at half-maximal effect; nearly all actives have a fitted effect of over 55% in size
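Chicken DT40 Tdp1-/- cells stably complemented with human TDP1 were seeded at 400 cells/well in medium containing 20 nM camptothecin, exposed to pin-transferred compounds, and grown at 37 °C for at least 48 hr. Viability was read as ATP luminescence.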
IL-1B inflam inh = blocks inflammasome-driven IL-1 beta release | THP-1 LPS/ATP IL-1B secretion, AlphaLISA, 16 h; hits give low values | activity change, % at 57.5 µM | 360,000 tested, 4.7% active; in the data active = activity change below about -50%; inconclusive = mostly about -30% to -49%
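Secreted IL-1B measured by AlphaLISA bead assay after 16 h compound exposure of THP-1 cells; compounds (final up to 57.5 uM) added 1 h before LPS (250 ng/mL) and ATP (1.25 mM) stimulation; lower signal means less secretion.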
HT1080 IDH1KD tx = HT-1080 IDH1 knockdown cell toxicity (counter line) | Potency, µM (series often up to 46.1 µM), inactives show top-dose activity, negative = toxicity, most hits filed as cytotoxic | HT-1080 IDH1 knockdown viability, ATP luminescence, 48 h | 360,000 tested, 2% active;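 also: potency is read from the fitted curve at half-maximal effect; 0% = DMSO wells and -100% = cell-free medium wells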
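HT-1080-IDH1KD cells (IDH1 knocked down), 750/well in RPMI with 5% FBS, treated with compound 48 h at 37 degrees C. Viability by CellTiter-Glo luminescence, normalised to DMSO and no-cell wells; concentration-response curves classed.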
TDP1 cell noCPT = qHTS for Inhibitors of human tyrosyl-DNA phosphodiesterase 1 (TDP1): qHTS in cells in absence of CPT | DT40 Tdp1-/- hTDP1 cells, no CPT, ATP luminescence, 48 h | Potency, µM (top dose mostly 46.2 µM), for inactives: top-dose activity change, negative = growth inhibition, actives largely listed as inhibitors | 420,000 tested, 15% active | AID 686978, 2013; also: potency is read from the fitted curve at half-maximal effect; nearly all actives have a fitted effect of over 55% in size
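Growth of hTDP1-complemented DT40 Tdp1-knockout cells is measured by ATP luminescence after at least 48 hr compound exposure at 37 °C, with DMSO substituting for the 20 nM CPT used in the parallel screen.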
HT1080-NT tox = kills 2HG-producing HT-1080-NT fibrosarcoma cells | HT-1080-NT fibrosarcoma viability, CellTiter-Glo ATP luminescence, 48 h | Potency, µM (doses to about 46.1 µM), inactives show at the highest dose activity, negative = less viability, usual class: cytotoxic | 360,000 tested, 1.6% active | AID 686970;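 also: NT is the 2HG producing partner of a matched IDH1 knockdown line; potency is read from the fitted curve at half-maximal effect; 0% = DMSO-treated cells and -100% = media-only wells without cells; nearly all actives have a fitted effect of over 55% in size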
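Luminescent CellTiter-Glo readout after 48 hours of compound exposure at 37 degrees C defined viability of HT-1080-NT cells. Activity was normalized to DMSO wells and cell-free media wells; concentration-response curves were fitted and assigned curve classes.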
ALOX12 inh = ALOX12 (human) lipoxygenase inhibition; P18054; purified 12hLO, xylenol orange hydroperoxide absorbance; Potency, µM (doses to about 108 µM), for inactives: at the highest dose activity change, negative = inhibition, hits mostly inhibitors; 580,000 tested, 1.1% active; also: potency is read from the fitted curve at half-maximal effect
Target sequence (P18054 whole entry, looked up): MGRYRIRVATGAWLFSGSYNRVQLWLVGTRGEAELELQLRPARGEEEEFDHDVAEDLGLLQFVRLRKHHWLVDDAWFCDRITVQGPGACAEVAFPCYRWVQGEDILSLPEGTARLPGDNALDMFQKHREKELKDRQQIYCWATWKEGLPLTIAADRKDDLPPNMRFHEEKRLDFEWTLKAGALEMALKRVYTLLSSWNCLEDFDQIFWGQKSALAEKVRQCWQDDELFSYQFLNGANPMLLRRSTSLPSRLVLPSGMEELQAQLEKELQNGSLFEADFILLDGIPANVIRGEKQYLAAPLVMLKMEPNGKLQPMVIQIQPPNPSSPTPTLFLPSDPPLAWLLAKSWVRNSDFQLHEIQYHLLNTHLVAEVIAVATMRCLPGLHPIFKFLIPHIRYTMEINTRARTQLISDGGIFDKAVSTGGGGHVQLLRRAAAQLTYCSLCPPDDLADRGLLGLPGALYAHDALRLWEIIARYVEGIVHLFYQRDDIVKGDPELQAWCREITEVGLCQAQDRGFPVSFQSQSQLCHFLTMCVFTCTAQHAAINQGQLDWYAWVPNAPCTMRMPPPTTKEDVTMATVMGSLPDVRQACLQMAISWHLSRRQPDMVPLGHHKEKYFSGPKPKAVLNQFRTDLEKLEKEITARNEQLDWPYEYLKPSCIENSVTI
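Hydroperoxide product was detected by ferrous iron/xylenol orange as the 573 to 405 nm absorbance ratio. Arachidonic acid at 40 uM (final) was turned over for 30 min at room temperature by 150 nM human 12hLO, pH 7.0 Hepes buffer, after 15 min compound preincubation.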
Numbers without * were called inactive; ? = inconclusive; . = not tested or not shown; ! = not confirmed by another sample. Only a selection was taken, and hits are over-represented in it overall. Unless noted, calls follow the shape of the dose curve; as a rule, active = well fitted curve in the direction sought with a large enough effect; inconclusive = small, poorly fitted or top-dose-only effect, or another doubt; inactive = no such curve, though single readings can be large; an effect the other way counts as inactive or inconclusive. Unless noted, % is scaled to controls: 0 for no effect and ±100 for the full control effect.

SMILES	TDP1 cell CPT	IL-1B inflam inh	HT1080 IDH1KD tx	TDP1 cell noCPT	HT1080-NT tox	ALOX12 inh
Cc1ccc(-c2cc(C(=O)Nc3cc(C(=O)O)ccc3C)c3ccccc3n2)cc1	8.3%	65.1	-13.6%	?	-7.9%	-21.6%
Clc1cc(CSc2ncnc3ccccc23)cc2c1OCCCO2	.	.	.	.	.	23.6%
N#CC(c1ccccc1)C(CC(=NO)c1ccccc1)c1ccccc1 (stereo not drawn)	23.1µM*	?	-25.6%	10.3µM*	?	?
COc1ccc(-c2cc(NC=O)c3ncc(-c4cccc(C(=O)NCCN(C)C)c4)n3c2)cn1	?	-25.6	-18.1%	?	-26.1%	-5.0%
CC(C)CNC(=O)C1(C)CCCN1Cc1ccccc1OC(F)F (stereo not drawn)	20.6µM*	-5.4	2.8%	23.1µM*	-10.5%	-10.6%
Nc1nc2c(s1)C(c1ccc(F)cc1F)CC(=O)N2 (stereo not drawn)	.	.	.	.	.	12.6µM*
COc1ccc(C2Cn3nnc(-c4nc(-c5cccnc5)no4)c3CO2)cc1 (stereo not drawn)	.	.	.	.	.	-1.1%
O=C(c1ccc(C(F)(F)F)cc1)N1CCC2(CC1)Cc1ccccc1NC2=O	.	.	.	.	.	25.9%
O=C(/C=C/c1ccc(F)cc1)NC(=S)Nc1ccccc1	?	?	-17.2%	20.6µM*	?	?
Nc1nc(N)c2c(ccc3nccc32)[nH]1	1.84µM*	17.3	4.61µM*	1.03µM*	5.8µM*	7.3%
NC(=O)CC(NC(=O)c1ccccc1)c1ccc(NCC2CC2)c([N+](=O)[O-])c1 (stereo not drawn)	23.1µM*	-0.1	-1.2%	?	5.5%	-12.6%
O=C(NCc1ccc(C(F)(F)F)cc1)c1n[nH]c2c1CCCC2	.	.	.	.	.	94.6%
COC(=O)C1N[C@@H]([C@@H](NC(=O)COc2ccccc2)C(=O)NCc2ccccc2)SC1(C)C (stereo partly drawn)	?	-2.4	-1.8%	20µM*!	-0.6%	-11.1%
CCOc1ccccc1CNC(=O)Cn1cc2c(n1)-c1c(oc(C(=O)N3CCCC3)c1C)CC2	13µM*	.	.	13µM*	.	-38.0%
CCCc1cc(C(=O)N2CC[C@H]3CNC[C@H]32)n(C)n1	.	.	.	.	.	-0.5%
C=CCOc1ccc(NC(=O)C(C)Oc2ccccc2)cc1 (stereo not drawn)	.	.	.	.	.	-1.0%
CCS(=O)(=O)N1CCC(c2ncc(C)n2C(C)C)C1 (stereo not drawn)	.	.	.	.	.	19.8%
O=C(c1cc(F)cc(F)c1)N1CCC(N2CC3CC(C2)[C@H]2CCCC(=O)N2C3)CC1 (stereo partly drawn)	.	.	.	.	.	37.9%
CCc1cccc(C)c1Nc1c(-c2cccs2)nc2nc(C)cc(C)n12	?	.	.	?	.	0.4%
COc1ccc(OC)c(CCNc2nc3ccccc3c3nc(-c4cccnc4)nn23)c1	0.5%	.	.	?	.	-7.0%
CCN(c1ccccc1)C(CNS(=O)(=O)c1ccccc1)c1ccccc1 (stereo not drawn)	18.4µM*	.	.	?	.	?
O=C(CCSc1ccc(Cl)cc1)c1cccs1	1.84µM*	-106.4*	?	2.31µM*	?	5.2%
O=C(N/N=C/c1ccncc1)c1ccccn1	-10.5%	8.4	-14.9%	5.6%	-12.7%	.
COc1cc2c(cc1NC(=O)c1cc(-c3ccncc3)nc3ccc(C)cc13)oc1ccccc12	23.1µM*	4.5	3.5%	?	8.6%	-12.5%
Cc1sc2cc(C(=O)NCC3CC3)[nH]c2c1CN1CCCCC1	.	.	.	.	.	19.6%
SMILES	TDP1 cell CPT	IL-1B inflam inh	HT1080 IDH1KD tx	TDP1 cell noCPT	HT1080-NT tox	ALOX12 inh
CCOC(=O)c1ccc2ncc(C(=O)OCC)c(NCCCOC(=O)C(C)(C)C)c2c1	.	.	.	.	.	11.1%
CCc1c(C)c2cc3c(c(C)c2oc1=O)OCN(CCc1ccccc1F)C3	13µM*	.	.	16.4µM*	.	?
O=C(Nc1ccc(S(=O)(=O)N2CCCCC2c2cccnc2)cc1)c1ccc(Br)cc1 (stereo not drawn)	16.4µM*	.	.	9.2µM*	.	-11.3%
COc1ccc(-n2nc(C(=O)NCC(=O)N3CCN(c4ccccc4F)CC3)c3ccccc3c2=O)cc1OC	?	?	-5.5%	13µM*	0.9%	-21.7%
CC(=O)c1ccc(NC(=O)C2CCCN(S(=O)(=O)c3ccc(Br)s3)C2)cc1 (stereo not drawn)	-4.6%	.	.	-6.0%	.	?
COc1ccc(C2/C=C\CN(C(=O)Nc3ccc(C(F)(F)F)cc3)CC(=O)N2Cc2ccc(F)cc2)cc1 (stereo not drawn)	14.6µM*	0.0	?	13µM*	?	.
Cn1c(Cn2cccn2)nnc1C1CC(NC(=O)c2sccc2N)C1 (stereo not drawn)	.	.	.	.	.	10µM*!
